Most compounds without a hit are left out; they make up all but 1.1% or so of the library.
MBNL1 CUG block – blocks human MBNL1 binding to CUG repeat RNA | Potency, µM (doses to about 57.5 µM), for inactives: at the top dose activity change, negative = inhibition, usual class: inhibitors | TR-FRET MBNL1-His/biotin-(CUG)12 binding, 665/545 ratio | 280,000 compounds, 0.036% hits | Q9NR56; active = well fitted inhibition curve with a large enough effect in the signal ratio, with a control signal flat, not every such curve was filed as active; inconclusive = small, poorly fitted or top-dose-only effect, or effect the other way, or a change in a side signal; inactive = no such curve, though single readings can be large or run the other way; the % refers to the signal ratio; also: potency is read from the fitted curve at half-maximal effect; % is scaled to controls: 0 for no effect and ±100 for the full control effect
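Ratiometric TR-FRET (665 over 545 nm, excitation 340 nm) tracks disruption of MBNL1-His/biotin-(CUG)12 complex after 60 min at room temperature, with compounds at 92 nM to 58 uM final.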
HTT cytoprotect – cytoprotection in Huntington HTT-Q103 PC12 cell model; PC12 HTT-Q103 induced, cytoprotection, ATP luminescence, 40 h; Potency, µM (series often up to 56.4 µM), inactives show cytoprotection (ATP increase), hits mostly activators; 230,000 compounds, 0.14% hits; AID 1471; also: potency is read from the fitted curve at half-maximal effect; % of control where 0% means no effect; nearly all actives have a fitted effect of over 45% in size
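PC12 cells with ecdysone-inducible HTT exon 1 Q103-GFP, induced with 100 nM tebufenozide and co-treated with library compounds in a dose series (1536-well, 1500 cells/well). Cytoprotection read as ATP content by ATPlite luminescence.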
CBFb-RUNX1 inh – inhibitors of human CBF-beta and RUNX1 interaction | AlphaScreen CBFb-His/RUNX1-biotin binding, biochemical | Potency, µM (top dose mostly 59.8 µM), for the others: at the top dose activity, negative = inhibition, usual class: inhibitors | 230,000 tested, under 10 active; also: % of control where 0% means no effect
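AlphaScreen binding: CBFb-His and RUNX1-biotin (30 nM each) preincubated 20 min, compound added for 15 min, then nickel and streptavidin beads for 90 min, all at room temperature. Disruption of the interaction by any mechanism counts as activity.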
HttQ103 aggreg – reduces HttQ103-GFP aggregates in PC12 cells; PC12 HttQ103-GFP aggregates, Acumen cytometry, 40 h; Potency, µM (highest dose often 46.1 µM), inactives show at the top dose activity change, negative = inhibition, hits mostly inhibitors; 220,000 compounds, 1.1% hits; AID 1688; also: potency is read from the fitted curve at half-maximal effect; % is scaled to controls: 0 for no effect and ±100 for the full control effect; nearly all actives have a fitted effect of over 60% in size
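Ecdysone-promoter PC12 model expressing HTT exon 1 Q103 fused to GFP, induced by tebufenozide at 100 nM final. Compounds titrated; aggregates sized 1–25 µm scored on a 488 nm laser cytometer.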
Lamin A splicing – LMNA splicing modulation; 200,000 compounds, 0.01% hits; HeLa LMNA splicing GFP/RFP minigene ratio, 48 h; Potency, µM (titrated, usually from 46.1 µM), without a hit: at the highest dose ratio change, negative = inhibition, usual class: inhibitors; AID 1487; active = well fitted inhibition curve with a large enough effect in the signal ratio, with a control signal flat, not every such curve was filed as active; inconclusive = small, poorly fitted or top-dose-only effect, or effect the other way, or a change in a side signal; the % refers to the signal ratio; also: potency is read from the fitted curve at half-maximal effect; % is scaled to controls: 0 for no effect and ±100 for the full control effect
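S3 HeLa stable clones carrying a lamin A-EGFP splicing minigene plus DsRed2 were seeded at 600 cells/well in Opti-MEM with 2% FBS, pin-dosed and incubated 48 h at 37°C. Acumen cytometry (488 nm) gave the GFP/RFP total-intensity ratio.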
NPSR antag – neuropeptide S receptor (human) antagonism, cAMP; AID 1461; Potency, µM (highest dose often 38.3 µM), for inactives: top-dose activity change, negative = inhibition, most hits filed as inhibitors; Q6W5P4; 220,000 compounds, 1% hits; CHO-NPSR cells, cAMP TR-FRET, antagonist mode; also: potency is read from the fitted curve at half-maximal effect; % is scaled to controls: 0 for no effect and ±100 for the full control effect; nearly all actives have a fitted effect of over 50% in size
Target sequence (Q6W5P4 whole entry, looked up): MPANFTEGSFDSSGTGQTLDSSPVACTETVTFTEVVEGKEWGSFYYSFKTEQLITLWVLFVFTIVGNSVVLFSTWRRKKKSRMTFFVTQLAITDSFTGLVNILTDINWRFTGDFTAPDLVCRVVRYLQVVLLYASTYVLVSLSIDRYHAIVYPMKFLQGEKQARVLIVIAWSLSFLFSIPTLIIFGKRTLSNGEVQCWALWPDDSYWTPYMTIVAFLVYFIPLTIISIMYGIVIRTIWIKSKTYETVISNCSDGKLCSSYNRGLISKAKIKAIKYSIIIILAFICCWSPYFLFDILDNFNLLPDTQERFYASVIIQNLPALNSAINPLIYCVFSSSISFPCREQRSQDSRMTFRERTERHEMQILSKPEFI
MBNL1 TRFRET – blocks human MBNL1 binding to CUG repeat RNA, TR-FRET validation; 140 compounds, 50% hits; AID 493199; Potency, µM (doses to about 57.6 µM), for inactives: at the top dose activity change, negative = inhibition, usual class: inhibitors; shares compounds with MBNL1 CUG block; TR-FRET MBNL1-His / biotin-(CUG)12 binding, 60 min
MBNL1-CUG Alpha – blocks MBNL1 binding to (CUG)12 RNA in AlphaScreen; shares compounds with MBNL1 CUG block; AlphaScreen MBNL1-His / biotin-(CUG)12 binding; Potency, µM (series often up to 57.7 µM), for the others: top-dose activity, negative = inhibition, usual class: inhibitors; 140 compounds, 30% hits
MBNL1 HTRF CS – counter-screen for MBNL1-poly(CUG) RNA binding inhibitors; 120 compounds, 20% hits; Potency, µM (highest dose often 57.6 µM), inactives show at the highest dose activity, negative = inhibition, usual class: inhibitors; AID 651843; His-Menin/biotin-MLL peptide TR-FRET counterscreen; shares compounds with MBNL1 CUG block
The depositor's hits bear a star; ? = inconclusive; nt = no result given; ! = a repeat was not active; [ ] = remark or other dose. Unless noted, calls follow the shape of the dose curve; as a rule, active = well fitted curve in the direction sought with a large enough effect; inconclusive = small, poorly fitted or top-dose-only effect, or another doubt; inactive = no such curve, though single readings can be large; an effect the other way counts as inactive or inconclusive.

SMILES | MBNL1 CUG block | HTT cytoprotect | CBFb-RUNX1 inh | HttQ103 aggreg | Lamin A splicing | NPSR antag | MBNL1 TRFRET | MBNL1-CUG Alpha | MBNL1 HTRF CS
O=C1N[C@@]2(CN3CCC2CC3)C(=O)N1CN(Cc1ccccc1)c1ccccc1 | nt | -0.6%[10 µM] | nt | nt | nt | nt | nt | nt | nt
CC1(C)CCC(C)(C)c2c1ccc(O)c2Cc1c(O)ccc2c1C(C)(C)CCC2(C)C | nt | 6.1%[10 µM] | nt | nt | nt | nt | nt | nt | nt
O=C(O)CCCCC1SCC2NC(=O)NC21 (centres undefined) | 0.1µM* | 12.6µM*! | 1.78µM* | 13.6%[9.22 µM] | ? | -12.4% | 0.0411µM* | 0.0041µM* | 0.0146µM*
CC[C@H](CO)NC(=O)[C@@H]1C=C2c3cccc4[nH]cc(c34)C[C@@H]2N(C)C1 | nt | -0.5%[1.9 µM] | nt | nt | nt | nt | nt | nt | nt
Cc1ccsc1C(=O)C1CCCN(Cc2c(C)nn(C(C)C)c2C)C1 (centres undefined) | 31.6µM* | -9.2% | 15.9% | ? | nt | -2.7% | 41.1µM* | -25.9% | -21.8%
C[C@@H](Cc1ccc2c(c1)OC(C(=O)O)(C(=O)O)O2)NC[C@H](O)c1cccc(Cl)c1 | nt | -4.7%[1.9 µM] | nt | nt | nt | nt | nt | nt | nt
CCCn1cc(CN2CCCC(C(=O)c3cccc(OC)c3)C2)c(C)n1 (centres undefined) | 2.1% | -8.5%[10 µM] | 2.2% | 13.0%[9.22 µM] | 8.0%[46 µM] | -22.6% | nt | nt | nt
COc1ccc2nc(NC(=O)CCc3nc(C4=CCN(C)CC4)no3)sc2c1 | 20µM* | 3.5%[10 µM] | -7.1% | -27.8% | -9.8% | -1.2%[46.1 µM] | ? | 16.3µM* | ?
Cc1ccsc1C(=O)C1CCCN(Cc2ccc(-n3cccn3)cc2)C1 (centres undefined) | 6.31µM* | -4.1%[10 µM] | -5.4% | 11.7%[9.22 µM] | -7.5%[46 µM] | 17.8% | 3.26µM* | ? | 18.3µM*
CCn1cc(CN2CCCC(C(=O)c3cccc(OC)c3)C2)c(C)n1 (centres undefined) | 50.1µM* | 6.0%[10 µM] | 7.0% | 2.8%[9.22 µM] | 18.7%[46 µM] | -6.7% | ? | -11.5% | -9.5%
CN1CCC2(CC1)C(C#N)=C(N)NC(S)=C2C#N | 3.98µM* | -27.6% | -19.3% | ? | -3.7%[46 µM] | -5.0% | 32.6µM* | 0.7% | 16.3µM*
Cc1ccc(C2(c3ccc(C)c(O)c3C)CCN(C)CC2)c(C)c1O | nt | -0.3%[10 µM] | nt | nt | nt | nt | nt | nt | nt

Assay outcomes: PubChem, National Center for Advancing Translational Sciences (NCATS)
